Measured values from PubChem BioAssay (NCI).
This is part of a sample that, as a whole, favours compounds with a hit. Of some 79,000 tested, about 15% had one in any assay. Calls of active or inactive are those of the source. No stated cut-off is given here; in the data, active means growth inhibition above about 70%; inactive means the rest.

Experiment: NCI Yeast Anticancer Drug Screen. Data for the rad50EPP+ strain (AID 151);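 further: 0% = growth of vehicle-treated control cultures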
Details: S. cerevisiae rad50 mutant strain, at 100.0 µM, hits give high values
In short: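 Vehicle-normalised growth inhibition; rad50EPP+ yeast strain, altered in DNA damage repair, compound-treated.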

Row | SMILES | growth inhibition
1 | S=C(S)NN1CCOCC1 | 89% (active)
2 | COc1cc2c3c(cccc3c1)C(=O)N(CCN(C)C)C2=O | 78% (active)
3 | COC(=O)C1=C(C)NC(C)=C(C(=O)OCCCN2CCC(c3ccccc3)(c3ccccc3)CC2)C1c1cccc([N+](=O)[O-])c1 (stereo not given) | 82% (active)
4 | c1ccc2c(c1)Oc1cccc3cccc-2c13 | 63% (inactive)
5 | CN(C)CCOc1ccc2c(c1)C/C(=C/c1ncc([N+](=O)[O-])n1C)C2=O | 59% (inactive)
6 | Cc1ccc(CCC2=CCCc3c2ccc2ccccc32)cc1 | 58% (inactive)
7 | CNC(=O)OCc1c(COC(=O)NC)c(-c2ccc(Cl)c(Cl)c2)n2c1CCC2 | 4% (inactive)
8 | Clc1ccccc1C1OC1c1ccccc1Cl (stereo not given) | 70% (active)
9 | O=[N+]([O-])c1cc(CCl)ccc1CCl | 98% (active)
10 | O=C1C=CC(=O)c2c(O)c(Nc3ccc(OC(F)(F)F)cc3)c(Cl)c(O)c21 | 93% (active)
11 | S=c1[nH]nc(Nc2ccc(Cl)cc2)s1 | 23% (inactive)
12 | Cn1ccnc1Oc1ccc(Cl)cc1 | 37% (inactive)
13 | BrCc1cccc2ccc3cccc(CBr)c3c12 | 24% (inactive)
14 | O=C1c2ccccc2-c2nc3ccccc3nc21 | 81% (active)
15 | CCCCCCCCCCCCCCCCCCNC | 89% (active)
16 | Oc1ccc(NCn2c(=S)sc3ccccc32)cc1 | 82% (active)
17 | O=C1C2CC[C@@H]3C(=O)C(Cl)(Cl)[C@@H]3CCC2C1(Cl)Cl (stereo not given in full) | 50% (inactive)
18 | CC[n+]1ccc2c(C)c3[nH]c4ccc(O)cc4c3c(C)c2c1 | 90% (active)
19 | Cc1ccc(-n2cc(-c3ccc(Cl)cc3)c(C#N)c2N)cc1 | 56% (inactive)
20 | CC(=O)[O][Bi]([c]1ccccc1)[c]1ccccc1 | 24% (inactive)

Row | SMILES | growth inhibition
21 | CC1=C(SCCO)C(=O)c2ccccc2C1=O | 71% (active)
22 | C/C(=N\O)C1CC2C=C(C#N)C1N(Cc1ccccc1)C2 (stereo not given) | 19% (inactive)
23 | CC(Br)C(=O)c1ccc2cc(Br)c3ccccc3c2c1 (stereo not given) | 39% (inactive)
24 | Nc1nc(-c2cccnc2)cc(-c2cc(-c3cccnc3)nc(N)n2)n1 | -2% (inactive)
25 | CC(C)=CC(=O)O[C@@H]1CC(C)(C)CC2C3=CCC4[C@]56CC[C@](O)(OC5)C(C)(C)C6CC[C@@]4(C)C3(C)CC[C@]21C(=O)O (stereo not given in full) | 6% (inactive)
26 | CCC(C)COC(=O)c1ccc(N=Cc2ccc(C=Nc3ccc(C(=O)OCC(C)CC)cc3)cc2)cc1 (stereo not given) | 49% (inactive)
27 | Oc1cccc2c(Cl)ccnc12 | 97% (active)
28 | O=C(O)c1cccc(-c2c3ccc(=O)cc-3oc3cc(O)ccc23)c1 | 25% (inactive)
29 | CN(CCc1ccccn1)c1ccc2c(c1)Cc1ccccc1-2 | 88% (active)
30 | Cc1cc(S(=O)(=O)/N=C(/NN)NNc2cccc(C(F)(F)F)n2)c(S)cc1Cl | -50% (inactive)
31 | O=C1C2C(C(=O)N1c1ccc(OCc3ccccc3)cc1)C1c3ccccc3C2C2CCCCN21 (stereo not given) | 6% (inactive)
32 | Nc1ccccc1CC(O)C(=O)O (stereo not given) | 4% (inactive)
33 | O=C(O)C1CCCCC1c1c2ccc(=O)c(O)c-2oc2c(O)c(O)ccc12 (stereo not given) | -48% (inactive)
34 | Cc1ccc2ccc(O)cc2c1 | 46% (inactive)
35 | O=C1C(=O)c2ccccc2C=C1[N+](=O)[O-] | 29% (inactive)
36 | COC(=O)c1ccc(NCC2=CC(=O)C=CC2=O)cc1O | 92% (active)
37 | C(CCSC1=NCCN1)CSC1=NCCN1 (tested in a mixture with another compound) | 99% (active)
38 | N#Cc1c(N)[nH]c2ccc(Sc3ccccc3)cc12 | 51% (inactive)
39 | CCNc1nnc(CSc2nc(-c3ccccc3)c(-c3ccccc3)[nH]2)s1 | 5% (inactive)
40 | CC[C@@]1(O)C(=O)OCc2c1cc1n(c2=O)Cc2cc3c(N)cccc3nc2-1 | 52% (inactive)

Experiment: NCI Yeast Anticancer Drug Screen. Data for the mgt1 strain (AID 153)
Details: S. cerevisiae mgt1 mutant growth inhibition; at 1.2 µM; hits give high values
In short: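 Vehicle-normalized growth inhibition is determined in mgt1 yeast, a strain selected for a defined alteration in DNA repair or cell cycle control.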

Row | SMILES | growth inhibition
41 | S=C(S)NN1CCOCC1 | 52% (inactive)
42 | COc1cc2c3c(cccc3c1)C(=O)N(CCN(C)C)C2=O | -24% (inactive)
43 | COC(=O)C1=C(C)NC(C)=C(C(=O)OCCCN2CCC(c3ccccc3)(c3ccccc3)CC2)C1c1cccc([N+](=O)[O-])c1 (stereo not given) | -5% (inactive)
44 | c1ccc2c(c1)Oc1cccc3cccc-2c13 | -1% (inactive)
45 | CN(C)CCOc1ccc2c(c1)C/C(=C/c1ncc([N+](=O)[O-])n1C)C2=O | 31% (inactive)
46 | Cc1ccc(CCC2=CCCc3c2ccc2ccccc32)cc1 | -4% (inactive)
47 | CNC(=O)OCc1c(COC(=O)NC)c(-c2ccc(Cl)c(Cl)c2)n2c1CCC2 | -66% (inactive)
48 | Clc1ccccc1C1OC1c1ccccc1Cl (stereo not given) | -60% (inactive)
49 | O=[N+]([O-])c1cc(CCl)ccc1CCl | 4% (inactive)
50 | O=C1C=CC(=O)c2c(O)c(Nc3ccc(OC(F)(F)F)cc3)c(Cl)c(O)c21 | 9% (inactive)
51 | S=c1[nH]nc(Nc2ccc(Cl)cc2)s1 | -1% (inactive)
52 | Cn1ccnc1Oc1ccc(Cl)cc1 | -4% (inactive)
53 | BrCc1cccc2ccc3cccc(CBr)c3c12 | 2% (inactive)
54 | O=C1c2ccccc2-c2nc3ccccc3nc21 | -50% (inactive)
55 | CCCCCCCCCCCCCCCCCCNC | 17% (inactive)
56 | Oc1ccc(NCn2c(=S)sc3ccccc32)cc1 | 14% (inactive)
57 | O=C1C2CC[C@@H]3C(=O)C(Cl)(Cl)[C@@H]3CCC2C1(Cl)Cl (stereo not given in full) | -2% (inactive)
58 | CC[n+]1ccc2c(C)c3[nH]c4ccc(O)cc4c3c(C)c2c1 | -36% (inactive)
59 | Cc1ccc(-n2cc(-c3ccc(Cl)cc3)c(C#N)c2N)cc1 | 1% (inactive)
60 | CC(=O)[O][Bi]([c]1ccccc1)[c]1ccccc1 | 28% (inactive)

Row | SMILES | growth inhibition
61 | CC1=C(SCCO)C(=O)c2ccccc2C1=O | -3% (inactive)
62 | C/C(=N\O)C1CC2C=C(C#N)C1N(Cc1ccccc1)C2 (stereo not given) | -5% (inactive)
63 | CC(Br)C(=O)c1ccc2cc(Br)c3ccccc3c2c1 (stereo not given) | -1% (inactive)
64 | Nc1nc(-c2cccnc2)cc(-c2cc(-c3cccnc3)nc(N)n2)n1 | 2% (inactive)
65 | CC(C)=CC(=O)O[C@@H]1CC(C)(C)CC2C3=CCC4[C@]56CC[C@](O)(OC5)C(C)(C)C6CC[C@@]4(C)C3(C)CC[C@]21C(=O)O (stereo not given in full) | -15% (inactive)
66 | CCC(C)COC(=O)c1ccc(N=Cc2ccc(C=Nc3ccc(C(=O)OCC(C)CC)cc3)cc2)cc1 (stereo not given) | 1% (inactive)
67 | Oc1cccc2c(Cl)ccnc12 | 41% (inactive)
68 | O=C(O)c1cccc(-c2c3ccc(=O)cc-3oc3cc(O)ccc23)c1 | 21% (inactive)
69 | CN(CCc1ccccn1)c1ccc2c(c1)Cc1ccccc1-2 | -3% (inactive)
70 | Cc1cc(S(=O)(=O)/N=C(/NN)NNc2cccc(C(F)(F)F)n2)c(S)cc1Cl | -3% (inactive)
71 | O=C1C2C(C(=O)N1c1ccc(OCc3ccccc3)cc1)C1c3ccccc3C2C2CCCCN21 (stereo not given) | 4% (inactive)
72 | Nc1ccccc1CC(O)C(=O)O (stereo not given) | 4% (inactive)
73 | O=C(O)C1CCCCC1c1c2ccc(=O)c(O)c-2oc2c(O)c(O)ccc12 (stereo not given) | 11% (inactive)
74 | Cc1ccc2ccc(O)cc2c1 | -25% (inactive)
75 | O=C1C(=O)c2ccccc2C=C1[N+](=O)[O-] | 2% (inactive)
76 | COC(=O)c1ccc(NCC2=CC(=O)C=CC2=O)cc1O | 9% (inactive)
77 | C(CCSC1=NCCN1)CSC1=NCCN1 (tested in a mixture with another compound) | -2% (inactive)
78 | N#Cc1c(N)[nH]c2ccc(Sc3ccccc3)cc12 | -1% (inactive)
79 | CCNc1nnc(CSc2nc(-c3ccccc3)c(-c3ccccc3)[nH]2)s1 | -9% (inactive)
80 | CC[C@@]1(O)C(=O)OCc2c1cc1n(c2=O)Cc2cc3c(N)cccc3nc2-1 | 4% (inactive)
